# According to ChEMBL document CHEMBL3988442, “University of Dundee, Small-Polar-MMV Screening Library” (2021):
# Target: T1, Arginase-2, mitochondrial (Homo sapiens) (UniProt P78540)
# T1 sequence (whole entry): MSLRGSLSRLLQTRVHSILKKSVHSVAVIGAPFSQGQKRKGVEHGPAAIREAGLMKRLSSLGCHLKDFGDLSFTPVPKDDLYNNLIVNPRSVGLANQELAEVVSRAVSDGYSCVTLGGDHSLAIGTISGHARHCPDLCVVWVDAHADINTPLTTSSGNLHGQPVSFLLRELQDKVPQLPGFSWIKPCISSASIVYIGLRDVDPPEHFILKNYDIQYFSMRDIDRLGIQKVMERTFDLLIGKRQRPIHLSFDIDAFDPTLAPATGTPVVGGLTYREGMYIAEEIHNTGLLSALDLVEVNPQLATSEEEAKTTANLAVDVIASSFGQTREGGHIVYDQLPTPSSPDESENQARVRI
# Assay: in vitro enzyme assay to detect the production of urea directly proportional to the activity of Arginase II
# Type: functional
# Set-up: scale not given: in the data most compounds retested in dose-response had high values
# Conditions: 30 µM
row,Compound,Percent Effect
1,CCC(C(=O)NCc1ccncc1)N(c1ccc(F)cc1)S(C)(=O)=O (stereo not given),8.11%
2,Cc1ccc(-c2nc(CN3CC(n4nc(C)cc4C)C3)no2)cc1,3.78%
3,OC(CN(Cc1ccccc1)Cc1cscn1)c1cccs1 (stereo not given),8.11%
4,CN(C)C1CCCN(C(=O)CCc2csc(N)n2)CC1 (stereo not given),1.62%
5,COc1ccc2c(c1)OCC(CNC(=O)c1cnc(NC(C)C)nc1)C2 (stereo not given),2.7%
6,COC(=O)c1ccc(C2SC(C)=Nc3c2c(=O)[nH]n3C2CCCC2)cc1 (stereo not given),11.3%
7,COCCCC1CCCN(C(=O)CCc2csc(N)n2)C1 (stereo not given),3.78%
8,CN(C)c1ncccc1CN1CCOC(C(=O)Nc2ccccc2)C1 (stereo not given),1.62%
9,Cc1ccoc1CNCc1nnc2n1CC(C(F)(F)F)CC2 (stereo not given),3.78%
10,Cn1cc(CC2CCN(C(=O)NCc3csc(C4CC4)n3)C2)cn1 (stereo not given),7.03%
11,CCc1cc(CNC(=O)N2CCN(c3nc(C)c(C)s3)CC2)on1,3.78%
12,O=C(Cn1nc2c(cc1=O)CCCC2)NC(C(=O)O)c1ccccc1 (stereo not given),-2.7%
13,Cc1cccc(OCC(O)CN2CCN(c3nccs3)CC2)c1 (stereo not given),3.78%
14,OC(COc1ccccc1)CN1CCN(c2nccs2)CC1 (stereo not given),4.87%
15,Cc1cnc(C(=O)N2CCCC(c3nccn3Cc3cscn3)C2)cn1 (stereo not given),-5.95%
16,CCOCCCNC(=O)c1cc(Br)c2c(c1)OCCO2,0.54%
17,CCC(C(=O)NCc1ccccn1)N(c1cccc(C)c1)S(C)(=O)=O (stereo not given),9.19%
18,Cc1ccc2c(c1)CCC2NCc1c(C)nn(CCO)c1C (stereo not given),3.78%
19,CCn1c(NCc2ccc(OC)cc2)nc2c(C)nn(C)c2c1=O,-4.87%
20,CC(C)CN1CCC(NC(=O)c2ccc(F)cc2Cl)CC1,5.95%

row,Compound,Percent Effect
1,COc1ccccc1Oc1ncccc1CNC(=O)[C@H](N)CC(C)(C)C,10.3%
2,Cc1cccc(C(=O)N2CCCC(c3nccn3Cc3cscn3)C2)n1 (stereo not given),9.19%
3,COCCC(=O)NCC1COc2cc(OC)ccc2C1 (stereo not given),5.95%
4,COCCN1CCC(c2cncc(-c3cccc(Cl)c3)n2)CC1,5.95%
5,COc1ccc2c(c1)OCC(CNC(=O)c1ccc3[nH]nnc3c1)C2 (stereo not given),8.11%
6,Cc1cc(C)n(C2CN(Cc3noc(C4CC4)n3)C2)n1,8.11%
7,Cc1cccc(NC2CCc3c2[nH]c(=O)n(C2CCCCC2)c3=O)c1C (stereo not given),-0.54%
8,O=C(NCc1ccncc1)N(Cc1ccc(F)cc1F)C1CC1,3.78%
9,NC(=O)CCCNC(=O)c1cc(Br)c2c(c1)OCCO2,3.78%
10,COCc1csc(NC(=O)N2CCC(Cc3cnn(C)c3)C2)n1 (stereo not given),2.7%
11,c1ccc(OC2COC3(CCN(CC4CC4)CC3)C2)nc1 (stereo not given),-16.8%
12,CCc1nc(C)c(C(=O)NCC2COc3cc(OC)ccc3C2)o1 (stereo not given),5.95%
13,COC(=O)CCNC(=O)c1cc(Br)c2c(c1)OCCO2,5.95%
14,Cn1cc(CC2CCN(C(=O)NCCCc3ccc(O)cc3)C2)cn1 (stereo not given),7.03%
15,CCS(=O)(=O)CC(=O)N1CCCC1c1noc(C2CC2)n1 (stereo not given),2.7%
16,Cc1nn(CCO)c(C)c1CNC1CCCCc2ccccc21 (stereo not given),3.78%
17,CN(Cc1cccnc1)C1CC2(CCN(Cc3ccccn3)CC2)C1,2.7%
18,COc1ccc(NC2CCc3c2[nH]c(=O)n(C2CCCCC2)c3=O)cc1 (stereo not given),4.87%
19,CCOCCNC(=O)c1cc(Br)c2c(c1)OCCO2,9.19%
20,COc1ccc2c(c1)OCC(CNC(=O)NC(C)(C)C)C2 (stereo not given),5.95%
